A selection: hits, their analogues and other compounds. The true share with any hit is near 9.8%.
HttQ103 aggreg = mutant huntingtin aggregation inhibition | PC12 HttQ103-GFP aggregates, Acumen cytometry, 40 h | Potency, µM (top dose mostly 46.1 µM), for inactives: at the highest dose activity change, negative = inhibition, hits mostly inhibitors | AID 1688 | hit rate 1.1% among 220,000; note: potency is the fitted concentration of half-maximal effect; % is set by controls: 0 for no effect and ±100 for the full control effect; nearly all actives have a fitted effect of over 60% in size
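Multiplexed with ATP-based cell death, this channel scores GFP aggregates in PC12 cells expressing inducible HTTex1-Q103-GFP. Induction used 100 nM tebufenozide; compounds were tested in concentration series.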
CBFb RUNX1 block = blocks binding between human CBF-beta and RUNX1; Q01196+Q13951; AlphaScreen CBFb-His/RUNX1-biotin binding, biochemical; Potency, µM (doses to about 59.8 µM), without a hit: top-dose activity, negative = inhibition, most hits filed as inhibitors; 230,000 tested, under 10 active; AID 1477; note: % of control where 0% means no effect
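His-tagged CBF-beta and biotinylated RUNX1 (30 nM each) were premixed 20 min at room temperature, exposed to compound for 15 min, then given nickel-chelate and streptavidin AlphaScreen beads (50 ng each). After 90 min, AlphaScreen signal was read.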
HTT cytoprotect = Huntington cell model cytoprotection by ATP luminescence; PC12 HTT-Q103 induced, cytoprotection, ATP luminescence, 40 h; Potency, µM (top dose mostly 56.4 µM), for inactives: cytoprotection (ATP increase), most hits filed as activators; hit rate 0.14% among 230,000; note: potency is the fitted concentration of half-maximal effect; % of control where 0% means no effect; nearly all actives have a fitted effect of over 45% in size
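Cells were plated at 1500 per well in phenol red-free DMEM with 5% equine and 5% calf serum. Tebufenozide (100 nM final) and compounds were added, then ATPlite reagent, and luminescence was read.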
JMJD2E inh = JMJD2E (human) inhibition; AID 2147; Potency, µM (highest dose often 57.1 µM), without a hit: top-dose activity change, negative = inhibition, most hits filed as inhibitors; JMJD2E catalytic domain, FDH-coupled NADH fluorescence (FDH is formaldehyde dehydrogenase); hit rate 1.6% among 230,000; B2RXH2; active = well fitted inhibition curve with a large enough effect, not every such curve was filed as active; inconclusive = small, poorly fitted or top-dose-only effect, or another doubt; inactive = no such curve, though single readings can be large or run the other way;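 note: potency is the fitted concentration of half-maximal effect; 0% = wells with enzyme and -100% = buffer wells without enzyme; nearly all actives have a fitted effect of over 50% in size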
HPGD block = blocks human HPGD enzyme activity. Potency, µM, for inactives: top-dose activity change, negative = inhibition, most hits filed as inhibitors. purified HPGD, NADH fluorescence kinetic, PGE2 substrate. P15428. hit rate 4.3% among 150,000; active = well fitted inhibition curve with a large enough effect, not every such curve was filed as active; inconclusive = small, poorly fitted or top-dose-only effect, or another doubt; inactive = no such curve, though single readings can be large or run the other way; note: potency is the fitted concentration of half-maximal effect; % is set by controls: 0 for no effect and ±100 for the full control effect
Target sequence (P15428 whole entry, looked up): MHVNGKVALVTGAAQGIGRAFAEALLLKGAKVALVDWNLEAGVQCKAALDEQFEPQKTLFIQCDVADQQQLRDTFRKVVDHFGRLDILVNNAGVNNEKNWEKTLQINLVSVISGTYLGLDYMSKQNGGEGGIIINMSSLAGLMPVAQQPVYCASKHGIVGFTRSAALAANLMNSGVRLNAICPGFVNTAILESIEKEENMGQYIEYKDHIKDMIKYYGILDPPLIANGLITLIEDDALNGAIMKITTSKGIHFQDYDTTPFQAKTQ
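NADH formation kinetics: reaction with 30 uM PGE2 and 1 mM NAD+ (final), 20 nM enzyme, Tris-HCl pH 8 with Tween 20, after 15 min compound preincubation at room temperature. Fluorescence change, last versus first of five reads.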
ALDH1A1 block = inhibitors of human aldehyde dehydrogenase 1A1. P00352. Purified ALDH1A1, NADH fluorescence, propionaldehyde substrate. Potency, µM (highest dose often 75.3 µM), for inactives: top-dose activity, negative = inhibition, hits mostly inhibitors. hit rate 7.3% among 220,000; active = well fitted inhibition curve with a large enough effect, not every such curve was filed as active; inconclusive = small, poorly fitted or top-dose-only effect, or another doubt; inactive = no such curve, though single readings can be large or run the other way;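 note: potency is the fitted concentration of half-maximal effect; plate controls were no enzyme wells and a reference inhibitor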
An asterisk follows results filed as active; u = inconclusive; x = no result shown; [ ] = remark or other dose. Unless noted, calls come from the whole dose curve; as a rule, active = well fitted curve in the direction sought with a large enough effect; inconclusive = small, poorly fitted or top-dose-only effect, or another doubt; inactive = no such curve, though single readings can be large; an effect the other way counts as inactive or inconclusive.

SMILES	HttQ103 aggreg	CBFb RUNX1 block	HTT cytoprotect	JMJD2E inh	HPGD block	ALDH1A1 block
Cc1ccc(S(=O)(=O)NCCCNC(=O)c2ccccc2)cc1	0%	2%	12%	1%	-12%	13µM*
CCNC(=O)NCc1cccc(Cl)c1	7%	x	3%	x	x	x
CC(=O)N1CCc2cc(Br)cc(S(=O)(=O)N3CCc4ccccc43)c21	0%	-4%	-23%	-10%	x	-9%
COc1ccc2c(Cl)c(C(=O)NN)sc2c1	-30%	4%	-73%	u	-29%	1.1µM*
CC(C)CC(NC(=O)CCl)c1ccccc1 (configuration not stated)	12%	-3%	17%[0.074 µM]	-4%	-2%	u
Cc1ccc(OCc2ccc(C(=O)N3CCOCC3)cc2)cc1C	-24%	-1%	-4%	-3%	25µM*	0%
Cc1ccc(N(C(=O)CCl)C(C(=O)NC2CCCCC2)c2cccnc2)cc1C (configuration not stated)	3.5µM*	10%	-86%[10 µM]	1%	-10%	9%
Cc1ccc(-c2csc(NC(=O)c3ccc(-c4ccccc4)cc3)n2)o1	u	-21%	1%[10 µM]	u	u	20µM*
O=c1c2c(ncn1CCO)nc1n2CCC1	5%	0%	-12%[10 µM]	8%	-3%	4%
CC(C)(C)OC(=O)C1=NOC2(C=CC(=O)C=C2)C1	x	-6%	-139%	-11%	-8%	12%
Cc1c(NC(=O)c2cc3c(s2)-c2ccccc2OC3)cccc1[N+](=O)[O-]	2%	7%	8%[10 µM]	-6%	u	14µM*
CCn1c(SCC(=O)c2cc(OC)ccc2OC)nnc1-c1ccncc1	x	x	13%[0.074 µM]	x	x	x
COC(=O)[C@@H](N)CS	13%	-13%	-9%	u	-12%	3.2µM*
CC1(C)CC(=O)C(N=Nc2cc3c(cc2[N+](=O)[O-])OCCO3)=C(O)C1	29%	4%	-11%[10 µM]	-19%	x	0.56µM*
CCOC(=O)c1c(C)[nH]c(C(=O)CSc2ccc(Cl)cc2)c1C	-24%	5%	-39%	-7%	-5%	9%
Cc1ccc(-n2ncc3c(NCc4ccco4)ncnc32)c(C)c1	-17%	3%	13%[10 µM]	-9%	3.5µM*	-2%
COc1ccc(NC(=O)N2CC[C@@]3(CCCNC3)C2)cc1	x	x	0%	x	-4%	14µM*
O=C1/C(=C/C=C/c2ccco2)SC(=S)N1c1ccc(O)cc1	-16%[9.22 µM]	x	0%[10 µM]	14µM*	x	x
N=C1S/C(=C\c2ccc(-c3cccc(Cl)c3)o2)C(=O)N1c1nccs1	-1%	-8%	9%[10 µM]	9%	u	6%
CC1OC(OCC2OC(Oc3c(-c4ccc(O)c(O)c4)oc4cc(O)cc(O)c4c3=O)C(O)C(O)C2O)C(O)C(O)C1O (configuration not stated)	x	8%[21.7 µM]	3%[1.9 µM]	11µM*	-6%	-6%
Cc1nnc(SCc2nc3sc(C(=O)O)c(C)c3c(=O)[nH]2)s1	1%[9.22 µM]	12%	u	-17%	x	20µM*
CCOC(=O)c1sc(NC(=O)CSc2nc(C)cc(C)c2C#N)c(C#N)c1C	u	-2%	5%	-1%	-29%	u
O=C(O)c1ccc(NC(=S)NC2CCCCC2)cc1	7%	0%	23%[10 µM]	-11%	-12%	-8%
Cc1oc(-c2ccccc2)nc1CS(=O)CC(=O)N1CCc2ccccc2C1 (configuration not stated)	16%	-2%	-9%	u	u	25µM*
CCN(CC)c1ccc(C=C2C(=O)OC(c3ccccc3)OC2=O)cc1 (configuration not stated)	22%	18%	-6%	-23%	x	0.28µM*
CC1CCN(C(=S)c2ccccc2O)CC1	0%	-1%	-3%	-3%	6.3µM*	u
